High-throughput results deposited in PubChem BioAssay by National Center for Advancing Translational Sciences (NCATS).
SW480 rerep – induces DNA re-replication in SW480 colon adenocarcinoma cells | SW480 DNA re-replication, Hoechst DNA content imaging, 48 h | Potency, µM (top dose mostly 46.1 µM), without a hit: at the highest dose re-replication activation, hits mostly activators | hit rate 1.8% among 340,000 | AID 624297; further: % of control where 0% means no effect; nearly all actives have a fitted effect of over 55% in size
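Quantitative HTS format with DMSO vehicle controls; 48 hr drug incubation at 37 C, then 40 min Hoechst staining and scanning imager measurement at 405 nm excitation.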
KB-3-1 cytotox – kills parental KB-3-1 adenocarcinoma cells. KB-3-1 viability, CellTiter-Glo ATP luminescence, 72 h. Potency, µM (highest dose often 46.1 µM), actives largely listed as cytotoxic. hit rate 1.4% among 400,000. AID 1347075; further: on the % scale 0 is the no-effect control and ±100 the full control effect; nearly all actives have a fitted effect of over 60% in size
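KB-3-1 cells, DMEM (no phenol red) + 10% FBS; compound by pin transfer, 72 h, 37 °C. Readout: CellTiter-Glo luminescence after 10 min. Data normalized, curve-fitted.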
KB-V1 cytotox – KB-V1 MDR subline cytotoxicity. Potency, µM (series often up to 46.1 µM), hits mostly cytotoxic. KB-V1 MDR cells viability, CellTiter-Glo, 72 h. AID 1347076. hit rate 3.4% among 400,000; further: on the % scale 0 is the no-effect control and ±100 the full control effect; nearly all actives have a fitted effect of over 60% in size
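Cytotoxicity toward P-gp-expressing KB-V1 cells was determined as loss of CellTiter-Glo luminescence after 72 h at 37 degrees C. Compounds were tested in quantitative HTS format across a concentration range, with curves fitted to normalized data.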
HT1080 IDH1KD tx – kills HT-1080 cells with IDH1 knockdown. HT-1080 IDH1 knockdown viability, ATP luminescence, 48 h. Potency, µM (doses to about 46.1 µM), without a hit: top-dose activity, negative = toxicity, usual class: cytotoxic. hit rate 2% among 360,000;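 further: 0% = DMSO wells and -100% = cell-free medium wells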
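Assay cells: HT-1080 with IDH1 knockdown, 750 per well, RPMI/5% FBS. Exposure: 48 h at 37 °C following 2 h pre-incubation. Read: CellTiter-Glo luminescence; fitted concentration-response, curve class assigned.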
MCF10A rereplic – induces DNA re-replication in MCF 10a normal breast cells. Potency, µM (titrated, usually from 46.1 µM), for the others: at the highest dose activity, positive = re-replication, actives largely listed as activators. AID 624296. hit rate 2.9% among 350,000. MCF 10A DNA re-replication, Hoechst nuclear intensity, 48 h; further: % of control where 0% means no effect; nearly all actives have a fitted effect of over 50% in size
HT1080NT lethal – kills 2HG-producing HT-1080-NT fibrosarcoma cells; HT-1080-NT fibrosarcoma viability, CellTiter-Glo ATP luminescence, 48 h; Potency, µM (doses to about 46.1 µM), for inactives: at the highest dose activity, negative = less viability, most hits filed as cytotoxic; hit rate 1.6% among 360,000;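 further: NT is the 2HG producing partner of a matched IDH1 knockdown line; 0% = DMSO-treated cells and -100% = media-only wells without cells; nearly all actives have a fitted effect of over 55% in size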
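Compounds were tested in concentration-response format on HT-1080-NT cells for 48 hours at 37 degrees C. Cell viability came from CellTiter-Glo luminescence; curves were classified by r2, response magnitude and activity.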
The depositor's hits bear a star; [ ] = remark or other dose. Hits are enriched below; roughly 7.9% of the tested compounds scored in any of these assays. The call rests on the fitted dose curve; in most records, active means well fitted curve in the direction sought with a large enough effect; inconclusive means small, poorly fitted or top-dose-only effect, or another doubt; inactive means no such curve, though single readings can be large; an effect the other way counts as inactive or inconclusive. Potency means the concentration at half of the fitted maximal effect.

For Cc1cccc(-c2nsc(SCC(=O)NCc3ccco3)n2)c1 the results were SW480 rerep -1%, KB-3-1 cytotox inactive, KB-V1 cytotox 21µM*, HT1080 IDH1KD tx -1%, MCF10A rereplic 12% and HT1080NT lethal 1%.
Screening COc1ccc(-c2cn3nc(N4CCCC(C(=O)Nc5cc(C)ccc5C)C4)sc3n2)cc1 (stereo not given) returned KB-3-1 cytotox inactive and KB-V1 cytotox inactive.
`O=C(CCS(=O)(=O)c1ccccc1)OCc1ccc([N+](=O)[O-])cc1` gave SW480 rerep 1%, KB-3-1 cytotox inactive, KB-V1 cytotox inactive, HT1080 IDH1KD tx 6%, MCF10A rereplic 0% and HT1080NT lethal 14%.
For CCCCN1C(=O)c2ccc(C(=O)OCC(=O)N3CCN(c4ccccc4)CC3)cc2C1=O the results were SW480 rerep -15%, KB-3-1 cytotox inactive, KB-V1 cytotox inactive, HT1080 IDH1KD tx 6%, MCF10A rereplic 0% and HT1080NT lethal 4%.
CCCCn1c(NCc2ccccc2NS(=O)(=O)c2ccc(C)cc2)nc2ccccc21 was read as SW480 rerep 6%, KB-3-1 cytotox inactive, KB-V1 cytotox inconclusive, HT1080 IDH1KD tx -5%, MCF10A rereplic 20% and HT1080NT lethal -5%.
For COc1ccc(OC)c(/C=N/Nc2nncn2/N=C/c2cc(OC)ccc2OC)c1 the results were SW480 rerep inconclusive, KB-3-1 cytotox 21µM*, KB-V1 cytotox inconclusive, HT1080 IDH1KD tx 15µM*, MCF10A rereplic 23µM* and HT1080NT lethal inconclusive.
Cc1cccc(-c2nnc(NC(=O)c3ccc(Cl)cc3)o2)c1 was read as SW480 rerep inconclusive, KB-3-1 cytotox inconclusive, KB-V1 cytotox 13µM*, HT1080 IDH1KD tx inconclusive, MCF10A rereplic 15µM* and HT1080NT lethal inconclusive.
For COc1cc(Cl)c(NC(=O)CN(C)S(=O)(=O)c2ccc3[nH]c4c(c3c2)CCCC4)c(OC)c1 the results were KB-3-1 cytotox inactive and KB-V1 cytotox inactive.
For COc1ccccc1[C@@H]1C(c2cccc(Cl)c2)=NN(c2ccccc2)[C@H]1C(=O)N1CCOC1=O the results were SW480 rerep 2.6µM*, KB-3-1 cytotox inconclusive, KB-V1 cytotox inactive, HT1080 IDH1KD tx 8%, MCF10A rereplic inconclusive and HT1080NT lethal 6%.
`CC1(C)CC2CC(C)(CN2S(=O)(=O)c2ccc(C(=O)Nc3ccc(S(=O)(=O)N4CCOCC4)cc3)cc2)C1` (stereo not given) gave SW480 rerep -11%, KB-3-1 cytotox inconclusive, KB-V1 cytotox inconclusive, HT1080 IDH1KD tx inconclusive, MCF10A rereplic -3% and HT1080NT lethal inconclusive.
CCN(CC)c1cc(C)c2cc(NC(=O)c3ccc(Br)o3)ccc2n1 was read as SW480 rerep inconclusive, KB-3-1 cytotox inconclusive, KB-V1 cytotox inconclusive, HT1080 IDH1KD tx -22%, MCF10A rereplic 9.2µM* and HT1080NT lethal -15%.
For CC(C)(C)OC(=O)N1CCC(N2CCN(Cc3ccccc3)C(=O)C2=O)CC1 the results were KB-3-1 cytotox inactive and KB-V1 cytotox inactive.
COc1ccc(CCCNC(=O)C2Cc3c(-c4ccccc4)ccnc3O2)cc1 (stereo not given) was read as KB-3-1 cytotox inconclusive, KB-V1 cytotox inconclusive, HT1080 IDH1KD tx inconclusive and HT1080NT lethal 8.2µM*.
Screening Cc1onc(-c2ccccc2Cl)c1C(=O)N1CCC(C(N)=O)CC1 returned SW480 rerep 4%, KB-3-1 cytotox inactive, KB-V1 cytotox inactive, HT1080 IDH1KD tx 11%, MCF10A rereplic 4% and HT1080NT lethal 2%.
For COc1cccc(NS(=O)(=O)c2ccc3c(c2)[C@H]2C=CC[C@H]2[C@@H](c2ccccc2Cl)N3)c1 the results were KB-3-1 cytotox inconclusive and KB-V1 cytotox inactive.
CCCNC(=O)C1(C)CCN(Cc2ccc(-c3ccccc3)o2)C1 (stereo not given) was read as KB-3-1 cytotox inactive, KB-V1 cytotox inactive, HT1080 IDH1KD tx inconclusive and HT1080NT lethal inconclusive.
For COc1ccc(NC(=O)/C(C#N)=C\C=C\c2ccco2)cc1 the results were KB-3-1 cytotox 7.3µM*, KB-V1 cytotox 10µM*, HT1080 IDH1KD tx 21µM*, MCF10A rereplic 12µM* and HT1080NT lethal inconclusive.
`CCCCN(CCCC)CC(O)CN(c1cc([N+](=O)[O-])ccc1OC)S(=O)(=O)c1ccccc1` (stereo not given) gave SW480 rerep inconclusive, KB-3-1 cytotox inconclusive, KB-V1 cytotox 2.6µM*, HT1080 IDH1KD tx inconclusive, MCF10A rereplic 13% and HT1080NT lethal inconclusive.
`COC(=O)c1c(NC(=O)C2CCCO2)sc2c1CCC2` (stereo not given) gave SW480 rerep -4%[9.22 µM], KB-3-1 cytotox inactive, KB-V1 cytotox inactive, HT1080 IDH1KD tx 6%, MCF10A rereplic -5% and HT1080NT lethal 5%.
CCS(=O)(=O)N1CCC(C(=O)NCCCOC)CC1 was read as SW480 rerep 15µM*, KB-3-1 cytotox inactive, KB-V1 cytotox inactive, HT1080 IDH1KD tx 2%[9.24 µM], MCF10A rereplic inconclusive and HT1080NT lethal -1%.
O=C(Cn1cncn1)NCc1cccc(OC(F)F)c1 was read as SW480 rerep 1%, KB-3-1 cytotox inactive, KB-V1 cytotox inactive, HT1080 IDH1KD tx 10%, MCF10A rereplic 10% and HT1080NT lethal 27%.
For CC1CCN(CCCNC(=O)c2cc3c(s2)-c2ccccc2OC3)CC1 the results were SW480 rerep 84%, KB-3-1 cytotox 23µM*, KB-V1 cytotox inactive, HT1080 IDH1KD tx inconclusive, MCF10A rereplic 5.8µM* and HT1080NT lethal 23µM*.
`O=C(Nc1ccccc1)N1CCn2c(nc3ccccc32)C1` gave SW480 rerep 0%, KB-3-1 cytotox inactive, KB-V1 cytotox 23µM*, HT1080 IDH1KD tx 7%, MCF10A rereplic 15% and HT1080NT lethal 20%.
`O=C(CCCN1C(=O)/C(=C/c2ccccc2Cl)SC1=S)N1CCOCC1` gave SW480 rerep inconclusive, KB-3-1 cytotox inconclusive, KB-V1 cytotox inactive, HT1080 IDH1KD tx -1%, MCF10A rereplic inconclusive and HT1080NT lethal -6%.
For CCN(CC)c1ccc(/C=N/NC(=S)NC)c(O)c1 the results were SW480 rerep -5%, KB-3-1 cytotox 9.2µM*, KB-V1 cytotox inactive, HT1080 IDH1KD tx -17%, MCF10A rereplic 1.3µM* and HT1080NT lethal -18%.
